The text below walks through data of PubChem BioAssay (EPA / NIEHS).

Structures are written as SMILES. Records with an inconclusive call do not appear. Calls of active or inactive are those of the source. How the source made its calls, unless noted: active means hit-call score of the fitted dose curve at least 0.9, where 1 is the maximum; inactive means score below 0.9.

The nature of test [1]: ACEA_ER_80hr: ACEA Biosciences xCELLigence Real-Time Cell Analysis on Estrogen Receptor Agonism for Proliferation (AID 2282667; active means hit-call score of the fitted dose curve at least 0.9, where 1 is the maximum). Particulars: T47D proliferation, impedance (xCELLigence), 80 h. The procedure, abridged: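 Impedance readout (RT-CES) of T47D proliferation at 80 h post-dose; gain of signal vs DMSO baseline. Compounds: 8 conc, 1:4 serial, top 100 uM final, ≤0.5% DMSO; biological duplicate.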

A short description of test [2]: ATG_CRE_CIS: Attagene CIS-FACTORIAL HepG2 Assay for human cAMP Responsive Element (CRE) binding protein 3 (AID 2282926). Particulars: HepG2 CRE cis-reporter, Attagene multiplexed mRNA; actives raise or lower the signal. The procedure, abridged:
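Readout: fluorescently labelled reporter transcripts resolved by capillary electrophoresis after RT-PCR, taken 24 h post-dosing in transfected HepG2. Endogenous transcription factor activity drives each cis-element reporter; gain or loss of signal fitted relative to DMSO control.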

Test [3] concerns the target CCAAT/enhancer-binding protein beta (Homo sapiens) (UniProt P17676). The experiment in a line: ATG_C_EBP_CIS: Attagene CIS-FACTORIAL HepG2 Assay for human CCAAT/Enhancer Binding Protein (C/EBP) beta (AID 2282927). The note with it: HepG2 Attagene cis-factorial transcription factor reporter; actives raise or lower the signal. The procedure, abridged:
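Endogenous C/EBPb-driven reporter transcripts measured in transfected human HepG2 cells at 24 h via RT-PCR and capillary electrophoresis of labelled fragments. Activity fitted in both directions relative to DMSO baseline.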

Test [4] is described as follows: ATG_CMV_CIS: Attagene CIS-FACTORIAL HepG2 Assay for human CMV (Internal Marker) (AID 2282928).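 Further: endpoint acts as a background internal control marker rather than a target.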 Particulars: HepG2 CMV promoter reporter, transcription factor profiling; actives raise or lower the signal. The procedure, abridged: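 Fluorescence intensity of RT-PCR-derived reporter fragments, resolved by capillary electrophoresis, gives the signal. HepG2 liver cells bearing transfected cis-element reporters were treated 24 h; activity in either direction was fit relative to DMSO-treated controls.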

In test [5] the target is Aryl hydrocarbon receptor (Homo sapiens) (UniProt P35869). The experiment in a line: ATG_Ahr_CIS: Attagene CIS-FACTORIAL HepG2 Assay for human Aryl Hydrocarbon Receptor (Ahr) (AID 2282930). The note with it: HepG2 AhR cis-factorial reporter transcription; actives raise or lower the signal. The procedure, abridged:
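Reporter mRNA levels, quantified by RT-PCR and fluorescent capillary electrophoresis, reflect endogenous AhR transcriptional activity in HepG2 cells carrying transfected cis-promoter reporter constructs. Readout at 24 h post-dose; gain or loss fitted against DMSO baseline.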

The nature of test [6]: ATG_AP_1_CIS: Attagene CIS-FACTORIAL HepG2 Assay for human Activator Protein 1 (AP-1) (AID 2282931). Particulars: HepG2 Attagene cis-factorial AP-1 reporter mRNA; actives raise or lower the signal. The procedure, abridged:
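Transient MRTU transfection of HepG2 → 24 h chemical treatment → RNA isolation, RT-PCR, 6-FAM labelling, HpaI digest → capillary electrophoresis. Fit: bidirectional, DMSO negative control.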

Test [7] in a line: ATG_AP_2_CIS: Attagene CIS-FACTORIAL HepG2 Assay for human Activator Protein 2 (AP-2) (AID 2282932). Particulars: HepG2 AP-2 cis-reporter, Attagene transcription factor profiling; actives raise or lower the signal. The procedure, abridged: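 Transiently transfected HepG2 cells are exposed to chemical for 24 h. Reporter transcripts are then measured as fluorescence following RT-PCR and capillary separation, and gain- or loss-of-signal is fitted relative to DMSO.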

Test [8] in a line: ATG_BRE_CIS: Attagene CIS-FACTORIAL HepG2 Assay for human Bone Morphogenetic Protein (BMP) Response Element (BRE) (AID 2282933). Particulars: HepG2 BMP response element reporter, Attagene transcription factor profiling; actives raise or lower the signal. The procedure, abridged:
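After a 24 h chemical treatment, transiently transfected HepG2 cells were lysed for RNA; reporter transcripts were quantified by fluorescent RT-PCR and capillary electrophoresis, normalised to DMSO.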

The target in test [9] is Retinoic acid receptor alpha (Homo sapiens) (UniProt P10276). The experiment in a line: ATG_DR5_RAR_CIS: Attagene CIS-FACTORIAL HepG2 Assay for human Retinoic Acid Receptor Alpha (RARE), DR5 submotif (AID 2282934). The note with it: HepG2 Attagene cis-factorial RARE DR5 reporter, mRNA; actives raise or lower the signal. The procedure, abridged: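 Reporter transcripts from a DR5-regulated unit, measured via RT-PCR plus capillary electrophoresis, reflect endogenous RAR activity in transiently transfected human HepG2 liver cells. Exposure lasted 24 h; gain or loss of signal scored against DMSO.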
Sequence of Retinoic acid receptor alpha (Homo sapiens) (P10276 whole entry, looked up): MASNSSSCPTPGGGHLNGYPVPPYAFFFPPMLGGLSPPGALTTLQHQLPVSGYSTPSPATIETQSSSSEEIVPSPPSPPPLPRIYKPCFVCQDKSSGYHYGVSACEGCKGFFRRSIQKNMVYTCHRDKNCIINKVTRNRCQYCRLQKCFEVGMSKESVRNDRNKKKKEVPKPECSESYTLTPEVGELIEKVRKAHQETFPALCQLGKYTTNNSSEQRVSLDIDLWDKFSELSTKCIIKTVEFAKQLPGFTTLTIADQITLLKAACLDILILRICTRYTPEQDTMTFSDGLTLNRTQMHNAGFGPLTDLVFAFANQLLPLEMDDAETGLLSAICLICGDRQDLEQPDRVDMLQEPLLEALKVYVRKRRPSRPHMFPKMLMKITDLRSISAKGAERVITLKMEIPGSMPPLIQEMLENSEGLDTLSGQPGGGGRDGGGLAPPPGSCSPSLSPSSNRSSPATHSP

The nature of test [10]: ATG_DR4_LXR_CIS: Attagene CIS-FACTORIAL HepG2 Assay for human Liver X Receptor (LXR), DR4 submotif (AID 2282929). The note with it: HepG2 Attagene DR4 cis-reporter, mRNA transcription; actives raise or lower the signal. The procedure, abridged: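 HepG2, transient MRTU transfection, cis-element (DR4) promoter; 24 h compound exposure; total RNA → oligo(dT) RT → PCR → 6-FAM primer extension → HpaI cut → CE. Gain/loss vs DMSO, bidirectional fit.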

In general, AC50 refers to the midpoint of the concentration-response curve, whichever way the signal moves.

Sequence of Aryl hydrocarbon receptor (Homo sapiens) (P35869 whole entry, looked up): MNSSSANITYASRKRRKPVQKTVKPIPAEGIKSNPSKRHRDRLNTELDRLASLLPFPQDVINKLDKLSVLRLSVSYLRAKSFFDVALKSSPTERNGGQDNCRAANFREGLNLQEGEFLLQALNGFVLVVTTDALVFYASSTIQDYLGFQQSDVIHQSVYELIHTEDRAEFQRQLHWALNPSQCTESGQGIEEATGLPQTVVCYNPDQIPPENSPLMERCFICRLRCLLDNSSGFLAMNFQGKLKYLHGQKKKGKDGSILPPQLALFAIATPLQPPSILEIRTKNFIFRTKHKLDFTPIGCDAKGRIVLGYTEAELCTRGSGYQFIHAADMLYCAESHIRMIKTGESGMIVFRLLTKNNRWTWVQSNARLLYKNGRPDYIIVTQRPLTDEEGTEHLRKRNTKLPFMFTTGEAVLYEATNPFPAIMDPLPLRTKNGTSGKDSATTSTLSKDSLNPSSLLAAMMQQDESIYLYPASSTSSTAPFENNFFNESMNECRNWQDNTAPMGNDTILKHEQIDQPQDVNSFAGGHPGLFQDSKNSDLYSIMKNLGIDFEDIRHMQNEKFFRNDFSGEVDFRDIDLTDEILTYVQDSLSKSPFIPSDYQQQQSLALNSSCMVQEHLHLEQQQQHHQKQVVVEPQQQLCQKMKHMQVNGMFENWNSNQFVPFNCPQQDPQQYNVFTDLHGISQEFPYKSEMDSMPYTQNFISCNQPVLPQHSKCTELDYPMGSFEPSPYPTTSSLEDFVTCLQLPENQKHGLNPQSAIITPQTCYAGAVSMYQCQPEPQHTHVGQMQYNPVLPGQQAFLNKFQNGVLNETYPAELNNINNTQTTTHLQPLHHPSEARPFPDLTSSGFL
Sequence of CCAAT/enhancer-binding protein beta (Homo sapiens) (P17676 whole entry, looked up, the tested form may be a part): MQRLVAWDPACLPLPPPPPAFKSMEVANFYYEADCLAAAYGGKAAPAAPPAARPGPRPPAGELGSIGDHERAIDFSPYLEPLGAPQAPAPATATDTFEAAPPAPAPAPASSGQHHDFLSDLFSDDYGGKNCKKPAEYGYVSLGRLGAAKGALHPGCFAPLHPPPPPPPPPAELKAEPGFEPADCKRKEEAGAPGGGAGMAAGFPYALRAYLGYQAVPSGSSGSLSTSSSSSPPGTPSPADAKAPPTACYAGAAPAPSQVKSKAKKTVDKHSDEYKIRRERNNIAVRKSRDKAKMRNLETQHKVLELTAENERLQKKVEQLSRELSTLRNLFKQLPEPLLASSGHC

Turning to `CC1=CP(=O)(c2ccccc2)CC1` (stereo unspecified), the call in test [1], in test [2], in test [3], in test [4], in [5] and in test [6] was inactive. For the same compound, the outcome in test [7], in test [8] and in test [9] was inactive.

Regarding `Oc1c(Cl)cc(Cl)c(Cl)c1Cl`, the results for the AC50 in test [1] and in [8] were 10.5 µM (active) and 100 µM (active), respectively. Further, the outcome in test [2], in test [3], in test [4], in test [5], in test [6] and in test [7] was inactive. Moreover, in test [9], the call was inactive.

Regarding `CCCCC1C(=O)N(c2ccccc2)N(c2ccccc2)C1=O`, the result in [1], in test [2], in [3], in test [4], in test [5] and in test [6] was inactive. Moreover, the compound was classed as inactive in test [7], in test [8] and in test [9].

For the compound `CC=CC(=O)OCC(C)C`, the compound was called inactive in test [1], in [2], in [4], in [10], in [5] and in [6]. The compound was called inactive in test [7] and in test [8].

In the case of `CC(=O)CC(=O)Nc1ccccc1C`, the compound was called inactive in [1], in test [2], in [3], in [4], in test [5] and in test [7]. Moreover, the compound was classed as inactive in [8] and in [9].

For `Cn1cccc1`, the compound was called inactive in test [1], in test [2], in test [3], in [4], in test [5] and in test [7]. Also, the call in [8] and in [9] was inactive. Moreover, the AC50 in [6] was 26.4 µM (active).

For the compound `COCC(=O)O`, the result in [1], in test [2], in test [4], in [10], in [5] and in test [6] was inactive. The outcome in test [7], in test [8] and in test [9] was inactive.

As to `C[Si](C)(C)N[Si](C)(C)C`, the outcome in test [1], in test [2], in [3], in [4], in test [10] and in test [7] was inactive. Also, the result in test [8] and in [9] was inactive.

As for `O=C(O)CC(C(=O)O)S(=O)(=O)O` (stereo unspecified), the outcome in [1], in [2], in [3], in [4], in test [5] and in test [7] was inactive. For the same compound, in test [8], the result was inactive.

For the compound `CCCCCCCO`, the compound was called inactive in [1], in test [2], in test [3], in test [4], in [6] and in test [7]. In addition, the result in test [8] was inactive.

Take `CCCCCCOc1ccc(N)cc1`: the call in [1], in test [2], in test [5], in [6], in [7] and in [8] was inactive. Moreover, the result in [9] was inactive. The AC50 in [4] was 155 µM (active); in test [10] it was 159 µM (active).

Turning to `Nc1ncnc2nc[nH]c12`, the compound was called inactive in test [1], in test [2], in [4], in test [10], in test [5] and in test [7]. The result in test [8] and in test [9] was inactive.

Turning to `O=C(Cl)c1c(Cl)c(Cl)c(C(=O)Cl)c(Cl)c1Cl`, the compound was classed as inactive in test [1], in test [2], in [4], in [10], in test [5] and in test [6]. The outcome in [7], in test [8] and in test [9] was inactive.

As to `CCC(C)C(=O)OCCc1ccccc1` (stereo unspecified), the AC50 in test [1] was 1.68 µM (active). Besides, the compound was called inactive in [2], in [4], in test [10], in test [6], in test [7] and in [8]. Further, the call in test [9] was inactive.

As for `CC(C)=NNC(N)=S`, the outcome in test [1], in test [2], in test [4], in test [10], in test [6] and in test [7] was inactive. In addition, the outcome in test [8] and in test [9] was inactive.

Take `CC1CC(=O)CC(C)(C)C1` (stereo unspecified): the compound was called inactive in test [1], in [2], in test [4], in test [10], in test [6] and in test [7]. Also, the result in test [8] and in test [9] was inactive.

For `CCOC(=O)C1=NN(c2ccc(Cl)cc2Cl)C(C)(C(=O)OCC)C1` (stereo unspecified), the compound was called inactive in test [1], in [2], in test [4], in test [10], in [7] and in test [8]. In test [6], the AC50 is 164 µM (active).

For the compound `CCCCC/C=C\C/C=C\CCCCCCCC(=O)O`, the result in test [1], in [2], in [4], in test [7] and in test [8] was inactive. For the same compound, the AC50 in test [5] was 100 µM (active); in test [6], 153 µM (active).

As to `CC(c1cc(C(C)(C)C)cc(C(C)(C)C)c1O)c1cc(C(C)(C)C)cc(C(C)(C)C)c1O`, the result in test [1], in test [2], in test [4], in [10], in test [5] and in test [6] was inactive. Besides, the compound was called inactive in test [7], in [8] and in [9].

For the compound `CC(C)(C)C1CCC(=O)CC1`, the compound was classed as inactive in [1], in test [2], in [4], in [5], in test [6] and in test [7]. The result in test [8] and in [9] was inactive. For the same compound, the AC50 in test [10] is 160 µM (active).

For the compound `CCCCCCCCCCCC(C)=O`, the call in test [1], in test [2] and in test [8] was inactive. The AC50 in test [4] was 124 µM (active); in test [6], 72.7 µM (active); in test [7], 153 µM (active).

Regarding `CCN1CN(CC)CN(CC)C1`, the compound was classed as inactive in test [1], in [6], in test [7], in [8] and in test [9]. The AC50 in test [2] is 162 µM (active); in [4], 140 µM (active).

Turning to `CCCCCCOC(=O)CCCCC(=O)OCCCCCC`, the compound was classed as inactive in [1], in test [2], in [4], in [10], in [6] and in test [7]. Also, the result in test [8] and in [9] was inactive.

Take `C1CCSC1`: the outcome in test [1], in [2], in test [4], in [10], in test [5] and in test [6] was inactive. The compound was called inactive in test [7], in test [8] and in test [9].

On to `CC1(C)C(=O)N(CO)C(=O)N1CO`, for which the compound was called inactive in test [1], in test [2], in [4], in test [10], in test [5] and in test [7]. The compound was classed as inactive in [8] and in test [9].

On to `[Cl][Sc]([Cl])[Cl]`, for which the result in [1], in test [2], in test [4], in test [10], in test [6] and in test [7] was inactive. Besides, the compound was classed as inactive in test [8] and in [9]. The AC50 in test [5] is 0.188 µM (active).

For `COC(=O)CC(C)CCC=C(C)C` (stereo unspecified), the call in test [1], in test [2], in test [4], in [10], in [5] and in test [6] was inactive. Also, the call in test [7], in [8] and in test [9] was inactive.

For the compound `COC(C=C(C)CCC=C(C)C)OC`, the compound was classed as inactive in test [1], in test [2], in [4], in test [10], in [7] and in [8]. In addition, the outcome in [9] was inactive. In test [6], the AC50 was 146 µM (active).

Regarding `CC(=O)C(C)C`, the result in test [2], in [3], in test [4], in [10], in [5] and in test [6] was inactive. Also, the call in test [7] and in [8] was inactive.

Take `C=C[Si](OCCOC)(OCCOC)OCCOC`: the outcome in test [1], in [2], in test [4], in [10], in test [5] and in [6] was inactive. Besides, the result in test [7], in [8] and in test [9] was inactive.
